Test results reported in PMC7862700, “An all-to-all approach to the identification of sequence-specific readers for epigenetic DNA modifications on cytosine”.

Key:
Test in all cases: DAPPL (digital affinity profiling via proximity ligation, sequencing); 10 mM Tris-HCl pH 7.5, 50 mM NaCl, 1 mM DTT, 4% glycerol, room temperature, 30 min; GST-TFs on glutathione beads, 16-mer random dsDNA library, 0.1% formaldehyde crosslink after washing; high values mean tight binding
[1] = molecular target: T1, FLI1 (Homo sapiens, UniProt Q01543 1-452); conditions: protein: recombinant; tags: N-terminal GST; dsDNA, one strand shown
T1 sequence: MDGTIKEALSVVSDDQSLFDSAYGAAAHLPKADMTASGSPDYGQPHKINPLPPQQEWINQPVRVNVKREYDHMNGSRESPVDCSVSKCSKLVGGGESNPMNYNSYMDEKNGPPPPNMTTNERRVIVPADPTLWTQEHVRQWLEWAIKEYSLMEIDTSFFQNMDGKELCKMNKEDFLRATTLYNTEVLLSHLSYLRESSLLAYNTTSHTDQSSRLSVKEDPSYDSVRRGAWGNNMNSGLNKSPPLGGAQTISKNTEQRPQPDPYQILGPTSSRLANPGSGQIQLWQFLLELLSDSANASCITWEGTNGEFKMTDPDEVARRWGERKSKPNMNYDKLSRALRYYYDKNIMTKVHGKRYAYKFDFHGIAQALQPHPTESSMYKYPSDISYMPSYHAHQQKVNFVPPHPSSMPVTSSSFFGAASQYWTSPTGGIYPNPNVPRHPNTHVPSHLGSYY
How it was run: (§1)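 A tag-only sample was pooled with DNA-barcoded human transcription factors that had been expressed in yeast as GST fusions and captured on glutathione beads. The pools were incubated for 30 min at room temperature with 200 nmole of a random double-stranded 16-mer DNA library in Tris/NaCl/DTT/glycerol buffer, then washed, crosslinked with 0.1% formaldehyde, proximity-ligated (BsaI/T4 ligase, 1 h, 37 °C), PCR-amplified and sequenced on an Illumina NextSeq500. Binding signal is each hexamer's read frequency for a factor divided by its frequency for the tag-only sample.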

[2] = molecular target: T2, ELK1 (Homo sapiens, UniProt P19419 1-428); conditions: protein: recombinant; tags: N-terminal GST; dsDNA, one strand shown
T2 sequence: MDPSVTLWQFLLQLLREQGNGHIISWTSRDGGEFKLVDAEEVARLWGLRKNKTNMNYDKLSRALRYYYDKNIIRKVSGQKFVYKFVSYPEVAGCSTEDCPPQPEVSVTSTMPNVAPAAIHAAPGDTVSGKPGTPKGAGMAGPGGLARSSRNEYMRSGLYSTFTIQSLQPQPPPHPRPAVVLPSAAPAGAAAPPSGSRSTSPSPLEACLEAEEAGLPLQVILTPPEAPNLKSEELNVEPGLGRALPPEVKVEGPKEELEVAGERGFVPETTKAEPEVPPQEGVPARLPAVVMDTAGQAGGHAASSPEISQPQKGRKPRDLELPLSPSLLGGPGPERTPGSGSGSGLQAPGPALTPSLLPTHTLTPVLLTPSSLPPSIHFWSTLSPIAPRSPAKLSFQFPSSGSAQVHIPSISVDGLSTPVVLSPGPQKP
How it was run: as §1

[3] = molecular target: T3, GABPA (Homo sapiens, UniProt Q06546 1-454); conditions: protein: recombinant; tags: N-terminal GST; dsDNA, one strand shown
T3 sequence: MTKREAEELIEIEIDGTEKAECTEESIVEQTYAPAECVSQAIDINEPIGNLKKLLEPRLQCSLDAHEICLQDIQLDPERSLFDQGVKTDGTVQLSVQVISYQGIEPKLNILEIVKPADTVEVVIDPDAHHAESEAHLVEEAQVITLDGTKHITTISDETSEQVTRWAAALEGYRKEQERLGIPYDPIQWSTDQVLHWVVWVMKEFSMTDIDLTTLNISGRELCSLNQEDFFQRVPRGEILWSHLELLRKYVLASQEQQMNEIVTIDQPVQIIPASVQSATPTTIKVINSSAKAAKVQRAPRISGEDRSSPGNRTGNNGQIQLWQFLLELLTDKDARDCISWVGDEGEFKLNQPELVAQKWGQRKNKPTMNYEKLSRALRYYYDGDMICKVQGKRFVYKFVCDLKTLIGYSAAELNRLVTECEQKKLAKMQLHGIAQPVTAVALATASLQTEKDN
How it was run: as §1

[4] = molecular target: T4, ERG (Homo sapiens, UniProt P11308 1-479); conditions: protein: recombinant; tags: N-terminal GST; dsDNA, one strand shown
T4 sequence: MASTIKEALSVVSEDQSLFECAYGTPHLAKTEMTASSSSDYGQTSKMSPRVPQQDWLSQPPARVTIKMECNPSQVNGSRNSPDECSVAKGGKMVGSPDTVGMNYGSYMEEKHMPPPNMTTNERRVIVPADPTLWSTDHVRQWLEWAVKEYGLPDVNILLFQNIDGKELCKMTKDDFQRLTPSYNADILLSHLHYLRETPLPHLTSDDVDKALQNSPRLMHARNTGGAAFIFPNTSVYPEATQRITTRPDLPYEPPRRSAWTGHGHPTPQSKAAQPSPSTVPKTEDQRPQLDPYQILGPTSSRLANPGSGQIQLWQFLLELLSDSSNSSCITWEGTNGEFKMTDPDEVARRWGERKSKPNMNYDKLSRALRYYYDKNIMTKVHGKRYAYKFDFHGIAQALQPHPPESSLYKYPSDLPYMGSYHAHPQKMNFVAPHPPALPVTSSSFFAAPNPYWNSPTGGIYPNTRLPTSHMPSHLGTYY
How it was run: as §1

[5] = molecular target: ELF1 (Homo sapiens, UniProt P32519 1-619); conditions: protein: recombinant; tags: N-terminal GST; dsDNA, one strand shown
ELF1, sequence (P32519 whole entry): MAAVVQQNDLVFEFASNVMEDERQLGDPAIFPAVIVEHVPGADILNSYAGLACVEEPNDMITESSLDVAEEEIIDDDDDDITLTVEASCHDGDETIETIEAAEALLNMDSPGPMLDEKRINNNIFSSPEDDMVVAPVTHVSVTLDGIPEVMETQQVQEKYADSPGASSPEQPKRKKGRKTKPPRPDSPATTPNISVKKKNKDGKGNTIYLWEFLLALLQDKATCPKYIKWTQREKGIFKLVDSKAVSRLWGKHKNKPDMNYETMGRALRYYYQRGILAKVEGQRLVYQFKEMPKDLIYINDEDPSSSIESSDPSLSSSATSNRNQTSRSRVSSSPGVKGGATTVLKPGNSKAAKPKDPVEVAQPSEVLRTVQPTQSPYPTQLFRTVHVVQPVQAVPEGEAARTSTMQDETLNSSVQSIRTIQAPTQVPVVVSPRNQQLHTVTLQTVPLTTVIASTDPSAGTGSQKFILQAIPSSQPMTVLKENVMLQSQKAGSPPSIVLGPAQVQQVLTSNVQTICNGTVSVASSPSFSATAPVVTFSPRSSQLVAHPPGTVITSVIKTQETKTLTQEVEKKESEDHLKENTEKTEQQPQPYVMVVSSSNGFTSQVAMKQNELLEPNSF
How it was run: as §1

[6] = molecular target: T5, EHF (Homo sapiens, UniProt Q9NZC4 1-300); conditions: protein: recombinant; tags: N-terminal GST; dsDNA, one strand shown
T5 sequence: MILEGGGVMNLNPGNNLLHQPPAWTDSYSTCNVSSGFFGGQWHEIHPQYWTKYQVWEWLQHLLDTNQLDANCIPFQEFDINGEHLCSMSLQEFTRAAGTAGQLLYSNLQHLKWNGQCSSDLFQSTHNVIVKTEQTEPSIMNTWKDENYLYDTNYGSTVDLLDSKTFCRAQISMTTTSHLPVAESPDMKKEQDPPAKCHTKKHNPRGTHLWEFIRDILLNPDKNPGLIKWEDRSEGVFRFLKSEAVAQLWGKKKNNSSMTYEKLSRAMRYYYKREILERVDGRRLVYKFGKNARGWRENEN
How it was run: as §1

[7] = molecular target: SPI1 (Homo sapiens, UniProt P17947 1-270); conditions: protein: recombinant; tags: N-terminal GST; dsDNA, one strand shown
How it was run: as §1

[8] = molecular target: SPIB (Homo sapiens, UniProt Q01892 1-262); conditions: protein: recombinant; tags: N-terminal GST; dsDNA, one strand shown
SPIB, sequence (Q01892 whole entry): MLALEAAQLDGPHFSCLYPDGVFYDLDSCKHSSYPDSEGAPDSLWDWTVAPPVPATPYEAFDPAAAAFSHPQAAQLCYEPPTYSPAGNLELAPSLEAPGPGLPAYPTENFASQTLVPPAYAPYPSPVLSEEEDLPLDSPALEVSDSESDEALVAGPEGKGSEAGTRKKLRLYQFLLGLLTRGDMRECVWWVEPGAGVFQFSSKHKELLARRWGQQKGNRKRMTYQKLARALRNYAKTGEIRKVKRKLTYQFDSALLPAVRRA
How it was run: as §1

[9] = molecular target: T6, ELK3 (Homo sapiens, UniProt P41970 1-407); conditions: protein: recombinant; tags: N-terminal GST; dsDNA, one strand shown
T6 sequence: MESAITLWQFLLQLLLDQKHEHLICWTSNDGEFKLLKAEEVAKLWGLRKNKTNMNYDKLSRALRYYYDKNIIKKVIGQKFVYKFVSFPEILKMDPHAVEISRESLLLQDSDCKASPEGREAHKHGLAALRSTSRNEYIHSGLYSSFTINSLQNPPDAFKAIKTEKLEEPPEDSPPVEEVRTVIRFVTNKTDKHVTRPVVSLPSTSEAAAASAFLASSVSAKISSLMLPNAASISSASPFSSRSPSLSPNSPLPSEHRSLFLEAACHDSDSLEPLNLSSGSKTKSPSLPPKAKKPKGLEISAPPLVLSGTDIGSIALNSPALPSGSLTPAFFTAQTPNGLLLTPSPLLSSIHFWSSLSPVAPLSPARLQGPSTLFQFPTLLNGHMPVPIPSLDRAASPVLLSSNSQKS
How it was run: as §1

[10] = molecular target: T7, FEV (Homo sapiens, UniProt Q99581 1-238); conditions: protein: recombinant; tags: N-terminal GST; dsDNA, one strand shown
T7 sequence: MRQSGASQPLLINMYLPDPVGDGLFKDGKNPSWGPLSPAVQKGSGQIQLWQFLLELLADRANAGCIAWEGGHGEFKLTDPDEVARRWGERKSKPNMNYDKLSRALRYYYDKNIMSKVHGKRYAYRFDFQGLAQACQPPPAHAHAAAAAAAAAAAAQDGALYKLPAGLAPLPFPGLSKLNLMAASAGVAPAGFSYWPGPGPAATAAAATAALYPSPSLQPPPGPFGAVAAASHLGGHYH
How it was run: as §1

[11] = molecular target: ETV5 (Homo sapiens, UniProt P41161 1-510); conditions: protein: recombinant; tags: N-terminal GST; dsDNA, one strand shown
ETV5, sequence (P41161 whole entry): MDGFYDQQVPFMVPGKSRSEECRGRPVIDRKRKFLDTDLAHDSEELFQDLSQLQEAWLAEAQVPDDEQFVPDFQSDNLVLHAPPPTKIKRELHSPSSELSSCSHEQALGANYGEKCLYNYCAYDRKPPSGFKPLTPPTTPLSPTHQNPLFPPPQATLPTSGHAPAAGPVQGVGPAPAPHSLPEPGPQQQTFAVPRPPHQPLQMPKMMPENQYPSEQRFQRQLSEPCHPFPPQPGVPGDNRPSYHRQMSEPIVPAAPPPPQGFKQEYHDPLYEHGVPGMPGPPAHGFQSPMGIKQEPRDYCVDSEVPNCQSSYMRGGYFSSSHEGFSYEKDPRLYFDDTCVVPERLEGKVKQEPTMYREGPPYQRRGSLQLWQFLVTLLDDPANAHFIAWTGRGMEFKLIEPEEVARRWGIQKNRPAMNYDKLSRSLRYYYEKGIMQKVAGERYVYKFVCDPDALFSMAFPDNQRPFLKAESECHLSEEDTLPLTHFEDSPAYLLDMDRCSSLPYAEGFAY
How it was run: as §1

[12] = molecular target: HSF1 (Homo sapiens, UniProt Q00613 1-529); conditions: protein: recombinant; tags: N-terminal GST; chain copies: 3; dsDNA, one strand shown
HSF1, sequence (Q00613 whole entry): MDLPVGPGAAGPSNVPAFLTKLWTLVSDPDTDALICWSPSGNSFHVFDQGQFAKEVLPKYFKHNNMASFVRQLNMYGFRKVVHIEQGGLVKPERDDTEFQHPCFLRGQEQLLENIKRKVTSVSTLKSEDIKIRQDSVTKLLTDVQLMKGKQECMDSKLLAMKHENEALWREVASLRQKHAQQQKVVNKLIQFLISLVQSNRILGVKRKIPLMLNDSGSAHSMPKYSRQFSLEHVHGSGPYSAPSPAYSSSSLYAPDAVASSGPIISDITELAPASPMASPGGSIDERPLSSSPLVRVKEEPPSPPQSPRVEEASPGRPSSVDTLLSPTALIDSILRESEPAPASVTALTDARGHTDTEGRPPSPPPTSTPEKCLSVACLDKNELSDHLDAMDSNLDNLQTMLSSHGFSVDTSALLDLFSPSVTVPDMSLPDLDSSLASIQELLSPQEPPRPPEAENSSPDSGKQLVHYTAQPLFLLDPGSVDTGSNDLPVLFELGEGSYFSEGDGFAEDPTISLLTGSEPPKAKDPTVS
How it was run: as §1

[13] = molecular target: T8, SPIC (Homo sapiens, UniProt Q8N5J4 1-248); conditions: protein: recombinant; tags: N-terminal GST; dsDNA, one strand shown
T8 sequence: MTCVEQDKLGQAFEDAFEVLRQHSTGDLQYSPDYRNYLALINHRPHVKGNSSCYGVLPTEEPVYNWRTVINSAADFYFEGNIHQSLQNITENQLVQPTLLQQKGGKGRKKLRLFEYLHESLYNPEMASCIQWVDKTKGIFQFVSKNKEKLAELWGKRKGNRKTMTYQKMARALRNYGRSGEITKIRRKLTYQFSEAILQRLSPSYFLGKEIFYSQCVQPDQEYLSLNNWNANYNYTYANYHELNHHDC
How it was run: as §1

[14] = molecular target: ELF4 (Homo sapiens, UniProt Q99607 1-663); conditions: protein: recombinant; tags: N-terminal GST; dsDNA, one strand shown
ELF4, sequence (Q99607 whole entry): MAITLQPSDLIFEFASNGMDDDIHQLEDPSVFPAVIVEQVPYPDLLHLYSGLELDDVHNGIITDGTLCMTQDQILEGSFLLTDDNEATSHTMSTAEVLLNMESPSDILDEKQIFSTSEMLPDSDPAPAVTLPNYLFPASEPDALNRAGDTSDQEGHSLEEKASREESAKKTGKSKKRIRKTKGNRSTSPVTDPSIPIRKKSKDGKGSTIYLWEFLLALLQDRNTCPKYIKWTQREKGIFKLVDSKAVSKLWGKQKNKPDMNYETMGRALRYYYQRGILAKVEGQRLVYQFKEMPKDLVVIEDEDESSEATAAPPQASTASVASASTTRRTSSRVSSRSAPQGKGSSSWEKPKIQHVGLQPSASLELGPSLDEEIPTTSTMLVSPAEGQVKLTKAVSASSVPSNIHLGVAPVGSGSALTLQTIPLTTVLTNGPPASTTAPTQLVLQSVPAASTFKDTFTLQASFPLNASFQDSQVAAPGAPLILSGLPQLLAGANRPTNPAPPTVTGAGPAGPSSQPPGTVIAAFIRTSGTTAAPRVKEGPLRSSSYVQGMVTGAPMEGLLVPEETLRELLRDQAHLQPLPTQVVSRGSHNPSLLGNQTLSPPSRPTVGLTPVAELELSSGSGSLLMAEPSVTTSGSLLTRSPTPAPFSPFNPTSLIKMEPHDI
How it was run: as §1

[15] = molecular target: T9, ELK4 (Homo sapiens, UniProt P28324-2 1-405); conditions: protein: recombinant; tags: N-terminal GST; dsDNA, one strand shown
T9 sequence: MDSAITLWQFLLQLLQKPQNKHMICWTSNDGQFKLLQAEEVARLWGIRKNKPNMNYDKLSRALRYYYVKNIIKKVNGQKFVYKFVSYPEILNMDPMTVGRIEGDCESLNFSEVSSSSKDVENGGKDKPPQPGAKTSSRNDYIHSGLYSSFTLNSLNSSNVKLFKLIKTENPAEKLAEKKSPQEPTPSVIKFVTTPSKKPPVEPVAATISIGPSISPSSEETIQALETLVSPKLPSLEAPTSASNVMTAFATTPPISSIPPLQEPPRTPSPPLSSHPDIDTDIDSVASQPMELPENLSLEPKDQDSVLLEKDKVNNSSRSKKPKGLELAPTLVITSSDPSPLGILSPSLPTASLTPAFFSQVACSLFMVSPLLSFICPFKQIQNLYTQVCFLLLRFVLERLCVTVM
How it was run: as §1

[16] = molecular target: T10, ETV2 (Homo sapiens, UniProt O00321 1-342); conditions: protein: recombinant; tags: N-terminal GST; dsDNA, one strand shown
T10 sequence: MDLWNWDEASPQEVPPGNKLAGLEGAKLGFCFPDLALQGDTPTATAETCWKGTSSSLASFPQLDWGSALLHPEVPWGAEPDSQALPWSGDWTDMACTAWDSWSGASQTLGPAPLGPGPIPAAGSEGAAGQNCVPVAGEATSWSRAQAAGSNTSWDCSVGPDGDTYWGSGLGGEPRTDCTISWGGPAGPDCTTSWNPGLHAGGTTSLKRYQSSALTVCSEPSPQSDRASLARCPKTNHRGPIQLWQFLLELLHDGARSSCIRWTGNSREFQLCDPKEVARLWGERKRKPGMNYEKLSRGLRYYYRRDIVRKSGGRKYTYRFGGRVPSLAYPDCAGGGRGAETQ
How it was run: as §1

[17] = molecular target: T11, ELF3 (Homo sapiens, UniProt P78545 1-371); conditions: protein: recombinant; tags: N-terminal GST; dsDNA, one strand shown
T11 sequence: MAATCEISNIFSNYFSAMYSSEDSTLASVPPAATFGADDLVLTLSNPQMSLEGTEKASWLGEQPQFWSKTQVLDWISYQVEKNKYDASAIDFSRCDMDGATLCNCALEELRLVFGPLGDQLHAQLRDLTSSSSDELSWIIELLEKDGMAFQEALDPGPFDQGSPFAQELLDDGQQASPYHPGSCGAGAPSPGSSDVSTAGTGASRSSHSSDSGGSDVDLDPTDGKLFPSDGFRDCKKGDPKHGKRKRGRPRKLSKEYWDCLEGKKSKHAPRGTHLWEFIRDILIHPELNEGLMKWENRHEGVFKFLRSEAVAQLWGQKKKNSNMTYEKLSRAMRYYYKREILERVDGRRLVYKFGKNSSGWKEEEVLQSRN
How it was run: as §1

[18] = molecular target: CRX (Homo sapiens, UniProt O43186 1-299); conditions: protein: recombinant; tags: N-terminal GST; dsDNA, one strand shown
CRX, sequence (O43186 whole entry): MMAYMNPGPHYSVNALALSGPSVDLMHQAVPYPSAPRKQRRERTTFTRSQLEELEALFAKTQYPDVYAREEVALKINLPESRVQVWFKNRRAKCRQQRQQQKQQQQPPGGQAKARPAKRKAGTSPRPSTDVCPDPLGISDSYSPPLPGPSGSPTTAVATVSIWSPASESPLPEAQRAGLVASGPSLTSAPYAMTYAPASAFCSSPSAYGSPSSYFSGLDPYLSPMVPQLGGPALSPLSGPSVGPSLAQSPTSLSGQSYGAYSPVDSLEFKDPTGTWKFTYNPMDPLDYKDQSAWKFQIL
How it was run: as §1

[19] = molecular target: ETV1 (Homo sapiens, UniProt P50549 1-477); conditions: protein: recombinant; tags: N-terminal GST; dsDNA, one strand shown
ETV1, sequence (P50549 whole entry): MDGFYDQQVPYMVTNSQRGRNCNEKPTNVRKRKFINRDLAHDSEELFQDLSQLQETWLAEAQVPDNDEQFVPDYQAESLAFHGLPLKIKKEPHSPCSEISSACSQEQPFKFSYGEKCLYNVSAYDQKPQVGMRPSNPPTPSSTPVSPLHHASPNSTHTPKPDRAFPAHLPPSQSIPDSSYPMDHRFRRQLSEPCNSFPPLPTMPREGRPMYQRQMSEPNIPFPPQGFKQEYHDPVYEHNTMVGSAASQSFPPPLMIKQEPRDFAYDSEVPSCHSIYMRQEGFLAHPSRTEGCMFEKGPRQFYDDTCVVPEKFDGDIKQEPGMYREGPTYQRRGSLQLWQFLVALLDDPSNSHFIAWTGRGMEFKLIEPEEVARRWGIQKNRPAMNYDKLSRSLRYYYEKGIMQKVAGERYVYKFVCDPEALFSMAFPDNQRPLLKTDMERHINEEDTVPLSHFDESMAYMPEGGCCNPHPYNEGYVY
How it was run: as §1

## TCCCCG
[1]
  binding signal: 1.15 fold enrichment (6-mer frequency, TF over GST control)
[2]
  binding signal: 1.22 fold enrichment (6-mer frequency, TF over GST control)
[3]
  binding signal: 1.32 fold enrichment (6-mer frequency, TF over GST control)
[4]
  binding signal: 1.2 fold enrichment (6-mer frequency, TF over GST control)
[5]
  binding signal: 1.23 fold enrichment (6-mer frequency, TF over GST control)
[6]
  binding signal: 1.35 fold enrichment (6-mer frequency, TF over GST control)
[7]
  binding signal: 1.18 fold enrichment (6-mer frequency, TF over GST control)
[8]
  binding signal: 1.13 fold enrichment (6-mer frequency, TF over GST control)
[9]
  binding signal: 1.13 fold enrichment (6-mer frequency, TF over GST control)
[10]
  binding signal: 1.17 fold enrichment (6-mer frequency, TF over GST control)
[11]
  binding signal: 1.22 fold enrichment (6-mer frequency, TF over GST control)
[12]
  binding signal: 1.16 fold enrichment (6-mer frequency, TF over GST control)
[13]
  binding signal: 1.04 fold enrichment (6-mer frequency, TF over GST control)
[14]
  binding signal: 1.22 fold enrichment (6-mer frequency, TF over GST control)
[15]
  binding signal: 1.12 fold enrichment (6-mer frequency, TF over GST control)
[16]
  binding signal: 1.26 fold enrichment (6-mer frequency, TF over GST control)
[17]
  binding signal: 1.27 fold enrichment (6-mer frequency, TF over GST control)
[18]
  binding signal: 1.21 fold enrichment (6-mer frequency, TF over GST control)
[19]
  binding signal: 1.13 fold enrichment (6-mer frequency, TF over GST control)
